High-throughput results from PubChem BioAssay.
Not all results are given here.
Gal4-VP16 FLuc = Gal4-VP16 reporter inhibition counter-screen. Drosophila S2 Gal4-VP16 UAS-luciferase, luminescence, 20 h. Potency, µM (titrated, usually from 53.6 µM), for the others: at the top dose activity, negative = inhibition, hits mostly inhibitors. hit rate 3.5% among 310,000;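 further: Gal4-VP16 expression switched on by copper sulfate through the metallothionein promoter; potency means the concentration at half of the fitted maximal effect; on the % scale 0 is the no-effect control and ±100 the full control effect; nearly all actives have a fitted effect of over 50% in size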
TGFb SMAD3 inh = TGF-b pathway inhibition | HepG2 CAGA-GFP TGF-b/SMAD3 reporter, GFP fluorescence, 18 h; TGF-beta stimulated, 500 pg/mL final | Potency, µM (top dose mostly 46.1 µM), for inactives: at the top dose activity, negative = inhibition, usual class: inhibitors | hit rate 1.2% among 410,000 | AID 588855; further: potency means the concentration at half of the fitted maximal effect; on the % scale 0 is the no-effect control and ±100 the full control effect; nearly all actives have a fitted effect of over 65% in size
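First, reporter cells (HEPG2 CAGA-GFP) rested 2 h at 37 degrees C. Next, compounds were pinned in and TGF-beta added to 500 pg/mL final. After 18 h, GFP was imaged per cell and summed per well.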
S2 tox = cell viability loss in ATXN counter-screen; S2 cells (HEK-293 line with an ATXN2-luciferase reporter) viability, CellTiter-Fluor protease fluorescence, 24 h; Potency, µM (titrated, usually from 56.7 µM), most hits filed as cytotoxic; hit rate 0.49% among 400,000; AID 651635; further: potency means the concentration at half of the fitted maximal effect; nearly all actives have a fitted effect of over 40% in size
RORg inh = ROR gamma (mouse) transcription inhibition; P51450; Drosophila S2 Gal4-RORgamma UAS-luciferase reporter, 20 h; Potency, µM (titrated, usually from 53.6 µM), for inactives: at the top dose activity change, negative = inhibition, actives largely listed as inhibitors; hit rate 5.4% among 310,000; AID 2551; further: potency means the concentration at half of the fitted maximal effect; on the % scale 0 is the no-effect control and ±100 the full control effect; nearly all actives have a fitted effect of over 60% in size
Target sequence (P51450 whole entry, looked up, the tested form may be a part): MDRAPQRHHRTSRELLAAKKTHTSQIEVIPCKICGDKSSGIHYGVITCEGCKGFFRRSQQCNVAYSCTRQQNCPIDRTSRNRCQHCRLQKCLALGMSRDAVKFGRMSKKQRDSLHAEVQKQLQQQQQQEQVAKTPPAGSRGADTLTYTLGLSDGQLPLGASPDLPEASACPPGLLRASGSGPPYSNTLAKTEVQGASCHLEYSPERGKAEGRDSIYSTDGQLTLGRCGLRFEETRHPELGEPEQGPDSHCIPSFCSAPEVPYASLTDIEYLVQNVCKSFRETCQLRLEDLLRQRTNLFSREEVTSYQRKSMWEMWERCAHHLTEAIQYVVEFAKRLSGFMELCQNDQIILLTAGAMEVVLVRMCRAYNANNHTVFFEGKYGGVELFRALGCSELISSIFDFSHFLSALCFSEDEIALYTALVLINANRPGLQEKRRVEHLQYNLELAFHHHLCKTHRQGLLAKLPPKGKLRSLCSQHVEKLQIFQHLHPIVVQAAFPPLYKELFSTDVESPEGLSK
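Drosophila S2 cells stably expressing Gal4-DBD/mouse RORγ fusion under metallothionein promoter plus UAS-luciferase; compound 1 h, then 700 uM CuSO4 induction for 20 h at ambient temperature; inhibition read as reduced luminescence.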
ATXN2 expr inh = reduces ATXN2 reporter expression in HEK-293 cells; HEK-293 ATXN2-luciferase reporter, luminescence, 24 h; Potency, µM (titrated, usually from 57 µM), for the others: top-dose activity change, negative = inhibition, most hits filed as inhibitors; hit rate 0.72% among 360,000; further: potency means the concentration at half of the fitted maximal effect; on the % scale 0 is the no-effect control and ±100 the full control effect; nearly all actives have a fitted effect of over 55% in size
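ATXN2-luciferase reporter cells (luciferase flanked by upstream and downstream ATXN2 gene portions) were treated 24 h at 37 °C with compounds at up to 57 uM. SteadyGlo luminescence gave expression; GF-AFC fluorescence gave viability.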
HepG2 viability = kills HepG2 cells in TGF-b inhibitor counter-screen; HepG2 CAGA-GFP viability, ATP luminescence, 18 h; Potency, µM (series often up to 46.1 µM), inactives show top-dose activity change, negative = cytotoxicity, hits mostly cytotoxic; hit rate 0.76% among 410,000; AID 588856; further: potency means the concentration at half of the fitted maximal effect
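HepG2 CAGA-GFP cells (1000/well, DMEM with 1% FBS) received compound, then TGF-beta at 500 pg/mL final, and were incubated 18 hours at 37 degrees C. Viability was read by CellTiter-Glo luminescence. Media-only wells were set as complete cell-killing and DMSO as no toxicity.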
SK-N-SH 3D tox = SK-N-SH 3D spheroid viability loss | shares compounds with ATXN2 expr inh | SK-N-SH 3D spheroid viability, PI/Hoechst imaging, 72 h | Potency, µM (titrated, usually from 30.7 µM), most hits filed as inhibitors | hit rate 70% among 65 | AID 1347135
SJ-GBM2 3D tox = lowers viability of SJ-GBM2 3D spheroids; shares compounds with ATXN2 expr inh; SJ-GBM2 3D spheroid viability, PI/Hoechst imaging, 72 h; Potency, µM (top dose mostly 30.7 µM), most hits filed as inhibitors; hit rate 80% among 65; AID 1347136
Daoy spheroid = reduced viability of Daoy 3D spheroids, orthogonal test; shares compounds with ATXN2 expr inh; Daoy 3D spheroid viability, PI/Hoechst imaging, 72 h; Potency, µM (highest dose often 30.7 µM), usual class: inhibitors; hit rate 50% among 65
TC32 3D casp = activates caspase in TC32 3D spheroids; shares compounds with ATXN2 expr inh; Potency, µM (top dose mostly 30.7 µM), most hits filed as inhibitors; AID 1347138; TC32 3D spheroids, caspase-3/7 fluorescence imaging, 24 h; hit rate 30% among 65
TC32 spheroid = kills TC32 spheroids in orthogonal 3D test; shares compounds with ATXN2 expr inh; Potency, µM (top dose mostly 30.7 µM), most hits filed as inhibitors; hit rate 60% among 65; TC32 3D spheroid viability, PI/Hoechst imaging, 72 h
MG63 3D tox = kills MG-63 (6-TG R) spheroids in orthogonal 3D test; hit rate 50% among 65; Potency, µM (doses to about 30.7 µM), usual class: inhibitors; shares compounds with ATXN2 expr inh; MG-63 (6-TG R) 3D spheroid viability, PI/Hoechst imaging, 72 h
RD spheroid = kills RD rhabdomyosarcoma spheroids in orthogonal 3D test | Potency, µM (doses to about 30.7 µM), most hits filed as inhibitors | hit rate 50% among 65 | shares compounds with ATXN2 expr inh | RD rhabdomyosarcoma 3D spheroid viability, PI/Hoechst imaging, 72 h
Starred values were filed as active, the others as inactive; i = inactive; ? = inconclusive; / = not tested or not shown; [ ] = dose if it differs, or a comment. The call rests on the fitted dose curve; in most records, active means well fitted curve in the direction sought with a large enough effect; inconclusive means small, poorly fitted or top-dose-only effect, or another doubt; inactive means no such curve, though single readings can be large; an effect the other way counts as inactive or inconclusive.

SMILES	Gal4-VP16 FLuc	TGFb SMAD3 inh	S2 tox	RORg inh	ATXN2 expr inh	HepG2 viability	others
CNNC	-7%	/	/	-11%	/	/
CC(C)c1ccc2c(c1O)CCC1C3=C(CC[C@]21C)C(=O)OC3 (stereo partly drawn)	-28%	/	/	?	/	/
Oc1ccc([C@H]2CNCc3c2ccc(O)c3O)cc1O	/	/	?	/	-20%	/
CC12CC[C@H]3[C@@H](CCC4(O)C[C@H](O)CCC34/C=N/NC(=O)c3ccccc3Cl)C1(O)CCC2C1=CC(=O)OC1 (stereo partly drawn)	-1%	-18%	i	-20%	-11%	-6%
Cc1cnc(C)c(Nc2nc(C(N)Cc3ccc(C(F)(F)F)cc3)cs2)n1 (stereo not drawn)	/	?	?	/	?	-109%
Nc1ccc(-c2ccc(N)c(Cl)c2)cc1Cl	-6%	/	/	5%	/	/
CON(C)C(=O)Nc1ccc(Br)c(Cl)c1	-10%	/	/	18%	/	/
OC[C@H]1O[C@@H](n2cnc3cc(Cl)c(Cl)cc32)[C@H](O)[C@@H]1O	/	?	i	/	-32%	-41%
O=[N+]([O-])c1ccc(-c2[se]c3ccccc3c2I)cc1	6%	/	/	41%	/	/
CCN1CCN(C(=O)Cc2c(C)n(C(=O)c3ccc(Cl)cc3)c3ccc(OC)cc23)CC1	-5%	-17%	?	6%	-13%	-22%
CCOP(=S)(OCC)SCn1c(=O)oc2cc(Cl)ccc21	-20%	/	/	38%	/	/
O=C(O)[C@@H]1Cc2[nH]cnc2C(c2cccnc2)N1 (stereo partly drawn)	1%	/	/	-25%	/	/
C=C(C)C1CCC(C)=CC1c1c(O)cc(O)cc1CCCCC (stereo not drawn)	-3%	/	/	?	/	/
CCC(C)C1NC(=O)C2CCCN2C(=O)C(CC(C)C)OC(=O)CCNC(=O)C(C)N(C)C(=O)C(C(C)C)N(C)C1=O (stereo not drawn)	/	-13%	?	/	?	-37%
C=CC(N)=O	6%	/	/	-7%	/	/
CN[C@@H](Cc1c[nH]c2ccccc12)C(=O)O	-17%	/	/	2%	/	/
c1ccc2c(c1)CC1CNCc3cccc(c31)S2 (stereo not drawn)	-1%	6%	i	1%	-18%	-30%
COC(=O)C1=CCCN(C)C1	1%	7%	i	4%	41%	6%	SK-N-SH 3D tox=13µM*;SJ-GBM2 3D tox=?;Daoy spheroid=i;TC32 3D casp=?;TC32 spheroid=4.1µM*;MG63 3D tox=i;RD spheroid=i
Cc1cc(OC(=O)N(C)C)nn1C(=O)N(C)C	4%	/	/	-1%	/	/
O=[N+]([O-])c1ccc(N2CC2)c([N+](=O)[O-])c1	/	12%	i	/	-17%	0%
CN1CCN(Cc2nc3ccccc3n2C)CC1	-6%	1%	?	-12%	2%	-2%
C[C@@]12CC[C@H](O)C[C@@H]1CC[C@H]1[C@@H]2C[C@@H](O)[C@]2(C)[C@@H](C3=CC(=O)OC3)CC[C@]12O	-4%[17 µM]	/	/	10%[16.9 µM]	/	/
CN(C)[C@@H]1C(=O)C(C(N)=O)=C(O)[C@@]2(O)C(=O)C3=C(O)c4c(O)ccc(Cl)c4[C@@](C)(O)C3C[C@@H]12 (stereo partly drawn)	-12%	3%	i	-16%	?	-9%
O=S(=O)(c1ccc(Cl)cc1)c1cc(Cl)c(Cl)cc1Cl	-1%	/	/	-1%	/	/
CCOC(=O)CBr	-15%	/	/	-45%	/	/
SMILES	Gal4-VP16 FLuc	TGFb SMAD3 inh	S2 tox	RORg inh	ATXN2 expr inh	HepG2 viability	others
Cc1ccc2oc(-c3ccc(Cl)cc3)c(O)c(=O)c2c1	/	?	?	/	?	-17%
O=C(NC(=S)N1CC1)c1ccccc1	/	1%	i	/	/	-3%
O=C1C(=Cc2cn(-c3ccccc3)nc2-c2ccc(OCc3ccc(Cl)cc3)cc2)SC(=S)N1CCS(=O)(=O)O	/	-14%	?	/	7%	-14%
C=C(C)[C@]12C[C@@H](C)[C@@]34OC(Cc5ccccc5)(O[C@@H]1[C@@H]3C=C(COC(=O)Cc1cc(OC)c(O)cc1I)C[C@]1(O)C(=O)C(C)=C[C@@H]41)O2	?	/	/	8%	/	/
C[C@@]12CC[C@H](O)C[C@@H]1CC[C@H]1[C@H]2CC[C@@]2(C)[C@@H](C3=CC(=O)OC3)CC[C@]12O	-3%[17 µM]	/	/	7%[16.9 µM]	/	/
CC[C@H](C)[C@H](NC(=O)CN)C(=O)N[C@@H](CC(C)C)C(=O)NCC(=O)N[C@@H](Cc1ccccc1)C(=O)N[C@H](C(=O)N[C@@H](Cc1ccccc1)C(=O)N[C@H](C(=O)N[C@@H](CC(C)C)C(=O)O)[C@@H](C)O)C(C)C	-3%	/	/	21%	/	/
CCOc1ccc(C(=O)N2CCC(c3noc(-c4ccc(S(=O)(=O)N5CCCC5)cc4)n3)CC2)cc1	/	?	/	/	/	-8%
CC(Cc1ccc2c(c1)OCO2)NO (stereo not drawn)	/	/	i	/	-22%[116 µM]	/
